# Active and inactive are the calls of the source. No stated cut-off is given here; in the data, active means remaining activity below about 50%; inactive means the rest.
# Biological target: Phospholipase D2 (Homo sapiens) (UniProt O14939)
# Assay: PLD2 inhibitors in cells, cell-based, HEK293, single concentration (AID 602143);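 further: tested at 200 nM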
# Settings: HEK293 cellular PLD2 activity, percent of control; stronger effect = lower value
# Sequence of Phospholipase D2 (Homo sapiens) (O14939 whole entry, looked up): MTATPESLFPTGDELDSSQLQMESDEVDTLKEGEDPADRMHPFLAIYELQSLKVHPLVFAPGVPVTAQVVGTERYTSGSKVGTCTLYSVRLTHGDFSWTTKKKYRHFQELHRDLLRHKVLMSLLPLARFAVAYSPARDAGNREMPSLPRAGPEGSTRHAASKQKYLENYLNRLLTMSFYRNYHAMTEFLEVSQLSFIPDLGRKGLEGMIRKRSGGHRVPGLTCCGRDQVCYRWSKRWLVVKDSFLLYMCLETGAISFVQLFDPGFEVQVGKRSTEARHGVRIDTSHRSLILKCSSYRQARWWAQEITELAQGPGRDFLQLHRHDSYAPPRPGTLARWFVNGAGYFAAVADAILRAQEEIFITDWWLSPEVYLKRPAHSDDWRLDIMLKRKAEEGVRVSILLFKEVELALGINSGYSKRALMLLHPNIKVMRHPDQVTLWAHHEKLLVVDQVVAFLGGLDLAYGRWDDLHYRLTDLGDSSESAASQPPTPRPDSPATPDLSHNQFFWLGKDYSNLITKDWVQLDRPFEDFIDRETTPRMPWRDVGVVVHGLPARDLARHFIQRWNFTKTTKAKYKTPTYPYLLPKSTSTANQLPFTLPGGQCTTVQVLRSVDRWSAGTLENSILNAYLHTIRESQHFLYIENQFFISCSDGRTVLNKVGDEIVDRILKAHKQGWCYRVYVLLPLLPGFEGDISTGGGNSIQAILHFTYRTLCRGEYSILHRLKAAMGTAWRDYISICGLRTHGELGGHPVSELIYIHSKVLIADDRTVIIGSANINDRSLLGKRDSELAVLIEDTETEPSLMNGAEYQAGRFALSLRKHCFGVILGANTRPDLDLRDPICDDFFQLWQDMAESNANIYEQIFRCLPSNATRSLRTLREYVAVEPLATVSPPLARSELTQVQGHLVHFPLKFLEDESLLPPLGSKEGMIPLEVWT
# Sequence of Phospholipase D2 (Homo sapiens) (O14939 whole entry, looked up): as above
row,Compound,remaining activity
1,O=C(CCCN1CCC(O)(c2ccc(Cl)cc2)CC1)c1ccc(F)cc1,107% (inactive)
2,O=C(NCCN1CCC(n2c(=O)[nH]c3ccccc32)CC1)c1ccc2c(ccc3ccc4ccccc4c32)c1,96.7% (inactive)
3,C[C@@H](CN1CCC(n2c(=O)[nH]c3ccccc32)CC1)NC(=O)CSc1ccccc1,86.7% (inactive)
4,O=C(c1ccc2ccccc2c1)N1CCC(n2c(=O)[nH]c3cc(Cl)ccc32)CC1,77.7% (inactive)
5,O=C(NCCN1CCC(n2c(=O)[nH]c3ccccc32)CC1)c1cccc(F)n1,74.5% (inactive)
6,O=C1c2ccccc2C(=O)N1CCCN1CCC(n2c(=O)[nH]c3ccccc32)CC1,97.3% (inactive)
7,NC1(CN2CCC(n3c(=O)[nH]c4ccccc43)CC2)CCCC1 (tested in a mixture with another compound),66.9% (inactive)
8,CN1CCC2(CCN(CCNC(=O)c3ccc4ccccc4c3)CC2)C1=O,129% (inactive)
9,O=C(CCN1CCC(n2c(=O)[nH]c3ccccc32)CC1)NCc1ccc(Cl)cc1,85.2% (inactive)
10,C[C@@H](CN1CCC(n2c(=O)[nH]c3cc(I)ccc32)CC1)NC(=O)c1ccc2ccccc2c1,101% (inactive)
11,C[C@H](CN1CCC2(CC1)CNc1ccccc12)NC(=O)c1ccc2ccccc2c1,53.8% (inactive)
12,O=C(CCc1ccc(F)cc1)NCCN1CCC(n2c(=O)[nH]c3ccccc32)CC1,93.5% (inactive)

# — PubChem BioAssay AID602143 (Vanderbilt Specialized Chemistry Center, 2011)
